From publication PMC11006913

Target: VAX1 (Homo sapiens, UniProt Q5SQQ9 86-172, K157R)
Test: PBM; 200 nM protein, PBS
Conditions: dsDNA, one strand shown

VAX1, sequence (Q5SQQ9 86-172 K157R): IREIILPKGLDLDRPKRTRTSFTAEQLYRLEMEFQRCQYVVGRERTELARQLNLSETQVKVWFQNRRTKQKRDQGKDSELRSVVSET

Row | Sequence | binding signal
1 | GGGAGCCC | 7.13 upbm affinity estimate (log intensity, higher = more binding, comparable within an allelic series)
2 | CTCATTAC | 12.8 upbm affinity estimate (log intensity, higher = more binding, comparable within an allelic series)
3 | TCATTAGA | 12.5 upbm affinity estimate (log intensity, higher = more binding, comparable within an allelic series)
4 | GCTCATTA | 12.7 upbm affinity estimate (log intensity, higher = more binding, comparable within an allelic series)
